# Measured values: PubChem BioAssay AID1851 (National Center for Advancing Translational Sciences (NCATS), 2009)
# Screen size: about 16,000 compounds; about 5,800 (36%) were called active. About 23% were inconclusive and are not listed. The call rests on the fitted dose curve; in most records, active means well fitted curve in the direction sought with a large enough effect; inconclusive means small, poorly fitted or top-dose-only effect, or effect the other way; inactive means no such curve, though single readings can be large or run the other way. Some of the results follow.
# Biological target: Cytochrome P450 2C19 (Homo sapiens) (UniProt P33261)
# Assay: Cytochrome panel assay with activity outcomes
# Settings: recombinant CYP, pro-luciferin dealkylation, luminescence, p450-cyp2c19; series mostly up to 57.1 µM; activity, negative = inhibition: at the top concentration
# On the % scale 0 is the no-effect control and ±100 the full control effect.
# Sequence of Cytochrome P450 2C19 (Homo sapiens) (P33261 whole entry, looked up): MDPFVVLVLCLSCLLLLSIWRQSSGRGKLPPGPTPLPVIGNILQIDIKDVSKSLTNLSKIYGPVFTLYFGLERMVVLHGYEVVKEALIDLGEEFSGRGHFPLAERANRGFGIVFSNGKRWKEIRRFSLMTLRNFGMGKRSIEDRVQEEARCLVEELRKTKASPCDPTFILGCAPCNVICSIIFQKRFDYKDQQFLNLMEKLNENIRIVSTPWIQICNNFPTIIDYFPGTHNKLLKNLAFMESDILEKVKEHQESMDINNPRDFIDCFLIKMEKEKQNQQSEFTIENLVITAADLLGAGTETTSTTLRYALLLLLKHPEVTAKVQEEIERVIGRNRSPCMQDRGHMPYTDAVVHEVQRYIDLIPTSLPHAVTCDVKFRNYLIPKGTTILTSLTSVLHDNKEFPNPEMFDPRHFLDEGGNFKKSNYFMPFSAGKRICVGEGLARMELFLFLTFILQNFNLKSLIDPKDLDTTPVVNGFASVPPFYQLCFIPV
SMILES,AC50,"activity, negative = inhibition"
O=S(=O)(O)/C(=C\c1ccccc1)c1ccccc1 (tested in a mixture with another compound),–,-40.3% [at 11.4 µM] (inactive)
CC[N+](C)(C)c1cccc(O)c1,–,-25.1% [at 25.6 µM] (inactive)
O=C(Oc1ccccc1)N1CCC2(CCCN(Cc3ccccc3)C2)CC1,–,-12.9% (inactive)
O=[N+]([O-])c1cc(O)c(O)c([N+](=O)[O-])c1,–,-35.3% (inactive)
Cc1c2ccncc2c(C)c2c1[nH]c1ccccc12,3.16 µM (active),–
N#CC(C#N)=Cc1cc(O)c(O)c(O)c1,–,-24.2% (inactive)
CN1CCN(c2ccc([N+](=O)[O-])c3[nH]o[n+](=O)c23)CC1,–,-37.2% [at 11.4 µM] (inactive)
CC1(C)N=C(N)N=C(N)N1c1cccc(C(=O)Nc2ccc(S(=O)(=O)F)cc2)c1,–,25.1% [at 11.4 µM] (inactive)
CC(C)NC(=O)N1CCCC2(CCN(C(=O)Oc3ccccc3)CC2)C1,–,-29% (inactive)
CCCCn1c(O)c(C(CC)=NCc2ccc(F)cc2)c(=O)[nH]c1=O,7.08 µM (active),–
CCCN(CCC)C(=O)Cc1c(-c2ccc(Cl)cc2)nc2c(Cl)cc(Cl)cn12,–,16.9% (inactive)
CCS(=O)(=O)Nc1cccc(C(=C2CCCCC2)c2cnc[nH]2)c1,0.00794 µM (active),–
CC(C)(C)C(=O)CP(=O)(O)O,–,34.5% [at 11.4 µM] (inactive)
C[C@@H]1O[C@H](OC2[C@@H](O)[C@H](O)C(O)[C@H](O)[C@H]2O)[C@@H](N)C[C@@H]1N=C(N)C(=O)O (stereo partly specified),–,19% [at 11.4 µM] (inactive)
COC(=O)[C@H]1[C@H](c2ccccc2)C(=O)[C@@]2(O)c3ccccc3O[C@@]12c1ccccc1,–,-15.7% [at 11.4 µM] (inactive)
COc1ccn(C)c(=O)c1C#N,–,41% [at 25.6 µM] (inactive)
CC(C)C[C@H](NP(=O)(O)O[C@@H]1O[C@@H](C)[C@@H](O)[C@@H](O)[C@H]1O)C(=O)N[C@@H](Cc1c[nH]c2ccccc12)C(=O)O,–,34.5% (inactive)
C[C@@H](Cc1cccc(C(F)(F)F)c1)NCCCc1ccccc1,1.26 µM (active),–
c1ccc(CN2CCC3(CCNCC3)CC2)cc1,5.01 µM (active),–
N[C@H](Cc1o[nH]c(=O)c1Cl)C(=O)O,1.26 µM (active),–
CN(C)CCCNc1c2c(nc3ccc(Cl)cc13)CCCC2,–,23.5% [at 11.4 µM] (inactive)
c1ccc(CCCCN2CCC(c3ccccc3)CC2)cc1,15.8 µM (active),–
COc1cc([C@H]2c3cc4c(cc3[C@@H](O)[C@@H]3COC(=O)[C@H]23)OCO4)cc(OC)c1OC,10 µM (active),–

SMILES,AC50,"activity, negative = inhibition"
O=C(c1ccccc1F)c1cn(CC(=O)N2CCOCC2)c2ccccc12,10 µM (active),–
C[C@H]1CCCC=CC2C[C@H](O)C[C@@H]2[C@H](O)/C=C\C(=O)O1 (stereo partly specified),–,-16.3% (inactive)
COc1cc2c(c(OC)c1OC)-c1ccc(O)c(=O)cc1[C@H](N)CC2,–,-2.81% [at 25.6 µM] (inactive)
Oc1ccc2c3c1O[C@H]1c4[nH]c5ccccc5c4C[C@]4(O)[C@H](C2)N(CC2CC2)CC[C@@]314,10 µM (active),–
CC1(C)CCC(C)(C)c2c1ccc(O)c2Cc1c(O)ccc2c1C(C)(C)CCC2(C)C,–,-38.9% [at 11.4 µM] (inactive)
CC(=O)N[C@@H]1CCSC1=O,–,14.5% [at 25.6 µM] (inactive)
[N-]=[N+]=NCC(=O)c1c[nH]c(=O)[nH]c1=O,–,30.9% [at 11.4 µM] (inactive)
N[C@@H]1C=CC=C(C(=O)O)C1,–,26.3% (inactive)
N=C(N)n1cc(/C=N\N=C(N)N)cn1,–,16.3% [at 11.4 µM] (inactive)
CN(CCc1ccc(Cl)c(Cl)c1)[C@H]1CCCC[C@H]1N1CCCC1,15.8 µM (active),–
C[C@@H]1O[C@H](C[N+](C)(C)C)CS1,–,-5.89% (inactive)
C[C@@]12CC[C@H](O[C@@H]3O[C@H](CO)[C@@H](O)[C@H](O)[C@@H]3O)C[C@@H]1CC[C@H]1[C@H]2CC[C@@]2(C)[C@@H](C3=CCOC3=O)CC[C@]12O,–,22.6% [at 11.4 µM] (inactive)
CC(C)CCn1c(N)c(C(=O)NCc2cccs2)c2nc3ccccc3nc21,2.51 µM (active),–
O=C(CNS(=O)(=O)c1cccs1)N1CCC2(CC1)OCCO2,7.08 µM (active),–
CCCC(=O)Nc1ccc(N2CCN(CC)CC2)c(Cl)c1,–,-15.6% (inactive)
O=C1Nc2ccc(I)cc2/C1=C/c1cc(Br)c(O)c(Br)c1,inactive,–
NCCc1c[nH]c2ccccc12,–,-13.2% (inactive)
CS(=N)(=O)CC[C@H](N)P(=O)(O)O (stereo partly specified),–,2.48% [at 11.4 µM] (inactive)
NCCc1ccc(S(=O)(=O)O)cc1[N+](=O)[O-],–,-6.86% [at 11.4 µM] (inactive)
N#CCCCC[N+]12CN3CN(CN(C3)C1)C2,–,19.8% [at 11.4 µM] (inactive)
CN(C)c1ccc(NC(=O)CN2C(=O)CN=C(c3ccccc3)c3ccccc32)cc1,2.24 µM (active),–
CN(C)[C@@H]1C(=O)C(C(N)=O)=C(O)[C@]2(O)C(=O)C3=C(O)c4c(O)cccc4[C@](C)(O)[C@H]3C[C@@H]12,–,-41.8% [at 11.4 µM] (inactive)
Cc1ccc(S(=O)(=O)N[C@@H](CCCCN)C(=O)CCl)cc1,–,-18.9% (inactive)

SMILES,AC50,"activity, negative = inhibition"
CCOC(C(=O)OCCCN(CC)CC)(c1ccccc1)c1ccccc1,–,-28.3% (inactive)
CN1CC[C@@]23c4ccccc4N[C@H]1[C@]21CCN(C)[C@@H]3Nc2ccccc21,–,15.2% [at 25.6 µM] (inactive)
Cc1c(C(=O)c2ccc3ccccc3c2)c2cccc3c2n1[C@H](CN1CCOCC1)CO3,–,6.16% (inactive)
C=CCN1CCc2cccc3c2[C@@H]1Cc1ccc(O)c(O)c1-3,–,-54% (inactive)
CCCN[C@@H]1CCc2c(OC)cccc2[C@@H]1C,–,-33.5% (inactive)
C[C@@H]1CC[C@@H]2N(C1)C[C@H]1[C@@](O)([C@H](O)C[C@]3(O)[C@H]4CC[C@H]5[C@]6(O)O[C@]4(C[C@]13O)[C@@]5(C)CC[C@@H]6O)[C@@]2(C)O,–,1.59% [at 11.4 µM] (inactive)
Nc1nc(N)c(N=Nc2ccc([As](=O)(O)O)cc2)c(=O)[nH]1,–,19% [at 11.4 µM] (inactive)
NC(=O)COc1c(F)cc(SCCNS(=O)(=O)c2ccccc2)cc1F,–,-23.1% (inactive)
COC(=O)[C@@]1(Cc2ccc(F)cc2)[C@H]2c3cc(C(=O)N(C)C)[nH]c3C[C@H]2CN1C(=O)c1ccccc1,20 µM (active),–
CCOC(=O)c1c(NC(=O)C(c2ccccc2)c2ccccc2)sc2c1C1CCN2CC1,3.55 µM (active),–
CN1CCc2cc(O)cc3c2[C@H]1Cc1ccc(O)c(O)c1-3,–,-16.9% (inactive)
CCN(CC)C1=NC(=[N+](CC)CC)c2ccccc21,inactive,–
NC[C@@H](Cc1ccccc1)P(=O)(O)O,–,-0.815% [at 11.4 µM] (inactive)
O=C1CN=C(c2cccs2)c2c(sc3c2CCCC3)N1,15.8 µM (active),–
O=NN(Cc1ccc(Cl)cc1)[C@@H](C(=O)O)c1ccccc1,0.398 µM (active),–
C[C@]12CC[C@@H]3[C@H](CCC4=CC(=O)CC[C@]43C)[C@]1(O)CC[C@@]2(O)C(=O)CO,–,24.8% [at 11.4 µM] (inactive)
NC[C@@H](O)CSP(=O)(O)O,–,8.63% [at 11.4 µM] (inactive)
NC(=O)CN1C[C@@H](O)CC1=O,–,-13.8% (inactive)
COc1cc2c(cc1OC)[C@@H]1C(=O)c3ccc4c(c3O[C@@H]1CO2)C=CC(C)(C)O4,5.01 µM (active),–
CN(C)CCOC(=O)COc1ccc(Cl)cc1,–,30.2% (inactive)
Nc1nc(OCc2ccccc2)c2[nH]cnc2n1,6.31 µM (active),–
CCC(=O)Nc1ccc(N2CCN(CC)CC2)c(Cl)c1,–,-6.94% (inactive)
C[As+](C)(c1ccc(Br)c([N+](=O)[O-])c1)c1ccc(Br)c([N+](=O)[O-])c1.O=[N+]([O-])O,–,27.9% [at 11.4 µM] (inactive)

SMILES,AC50,"activity, negative = inhibition"
CCCC(CCC)C(=O)O,–,-0.0295% (inactive)
O=P(c1ccccc1)(c1ccccc1)N1CC2(CC2)CC(O)(c2ccccc2)C1 (stereo unspecified),–,-42.2% (inactive)
CCCN1CCO[C@@H]2c3cc(O)ccc3OC[C@H]21,–,-29.4% (inactive)
COc1ccc(Cn2c(N)c(C(=O)NCc3ccco3)c3nc4ccccc4nc32)cc1,2.51 µM (active),–
CC(C)[C@]1(O)[C@@H](OC(=O)c2ccc[nH]2)[C@]2(O)[C@@]3(C)C[C@@]4(O)O[C@@]5([C@H](O)[C@@H](C)CC[C@]35O)[C@]2(O)[C@]41C,–,23.6% [at 11.4 µM] (inactive)
c1ccc(CCN2CCCCCC2)nc1,–,38.1% [at 11.4 µM] (inactive)
COC[C@H]1OC(=O)c2coc3c2[C@@]1(C)C1=C(C3=O)[C@H]2CCC(=O)[C@@]2(C)C[C@H]1OC(C)=O,–,-4.95% (inactive)
Fc1ccc(CCNCc2ccc(Cl)c(Cl)c2)cc1,0.316 µM (active),–
CC(=O)c1ccc2c(c1)N(CCCN(C)C)c1ccccc1S2,–,-0.627% [at 25.6 µM] (inactive)
CCCCC/C=C\C/C=C\C/C=C\C/C=C\CCCC(=O)NCC(=O)O,–,-19% (inactive)
O=C(c1ccccc1)[C@H]1[C@H](c2ccccc2[N+](=O)[O-])N1C1CCCCC1 (stereo partly specified),–,-82.8% [at 11.4 µM] (inactive)
CC(=O)Nc1ccccc1C(=O)OCc1ccc(C(=O)c2ccccc2)cc1,3.55 µM (active),–
C/C(=C\c1ccc(N(C)C)cc1)[N+](=O)[O-],14.1 µM (active),–
CC(=O)O[C@@H]1CN2CCC1CC2,–,-13.1% (inactive)
c1ccc2c([C@@H]3CCN(CCN4CCOCC4)C3)c[nH]c2c1,–,23.2% [at 11.4 µM] (inactive)
O=C(Nc1ccccc1)N1CCC2(CC1)CCN(C(=O)Oc1ccccc1)CC2,–,-36.7% (inactive)
Cc1ccc(S(=O)(=O)O[C@H]2CN3CCC2CC3)cc1,–,21.1% [at 11.4 µM] (inactive)
CN(C)CCC(=O)[C@@]1(O)CC[C@H]2[C@H]3CC=C4C[C@@H](O)CC[C@]4(C)[C@H]3CC[C@]21C,–,13.6% [at 11.4 µM] (inactive)
C=C(C)[C@H]1CN[C@H](C(=O)O)[C@@H]1CC(=O)O,–,28% (inactive)
Clc1cc(I)cc(Cl)c1NC1=NCCN1,–,-0.585% (inactive)
Cc1ccc(CCN2CC(C(=O)N3CCC4(CC3)OCCO4)CC2=O)cc1 (stereo unspecified),–,-13.7% (inactive)
COC(=O)N1CCC2(CCCN(C)C2)CC1,–,-41.1% (inactive)
